The term % Inhibition denotes the change of the read-out against control, counted positive when it falls.

Like-named read-outs stand apart in the source and are kept apart here. The whole screen tested about 13,000 compounds, of which about 3,200 (25%) showed an effect of 50% or more. The list shows a part of the results.

This test deals with P. falciparum stage V gametocytes. Set-up: BacTiter-Glo ATP luminescence viability of purified stage V gametocytes in 384-well plates, per cent inhibition versus DMSO. Conditions: 48 h, 5 µM, inhibitor.

As for `O=C(/C=C/c1ccccc1Cl)Nc1ccc(Br)c(OCCN2CCCCC2)c1` [TCMDC-140959], the “% Inhibition” value came out at -53.57%.
Still for that read-out and setting: for `Cc1ccc(NC(=O)c2ccc(NCCCN(C)Cc3ccccc3)c([N+](=O)[O-])c2)cc1F` [TCMDC-125686] the value was 12.99%; for `CN(c1cc(NC(=O)c2cccs2)ccn1)C1CCN(Cc2cccc(F)c2)CC1` [TCMDC-135010], 5.779%.
On to `O=C(Nc1cccc(Cl)c1Cl)Nc1ccnc2ccccc12` [TCMDC-139462], for which the “% Inhibition” value came out at 3.661%.
`O=C(NC1CCC(N2CCC(Cc3ccc(F)cc3)CC2)CC1)c1cc2ccccc2[nH]1` (stereo not drawn) [TCMDC-132894]: the “% Inhibition” value is listed as 45.26%.
Consider `O=C(N[C@H]1CCN(Cc2ccc(OCCN3CCCC3)c(Cl)c2)C1)c1ccc(Cl)c(Cl)c1` [TCMDC-140273], for which the “% Inhibition” value is 27.77%.
On the same count and under the same terms, for `O=C(C=Cc1cccs1)Nc1ccc(-c2nc3ccccc3[nH]2)cc1` [TCMDC-123926] the value was -97.24%; for `Cc1ccn2c(C(=O)N3CCN(c4cccc5c4nc(-c4ccoc4)n5Cc4ccccn4)CC3)c(C)nc2c1` [TCMDC-134556], -25.5%; for `CN1CCC(Oc2cc(NC(=O)Nc3ccc(-c4ccncc4)c(C(F)(F)F)c3)ccc2Cl)CC1` [TCMDC-139223], -12.77%.
On the same count and under the same terms, for `Cc1ccc(Nc2nccc(NCC(O)c3cccc(C)c3)n2)cc1` (stereo not drawn) [TCMDC-136569] the value was -32.98%; for `O=C(NCc1cccc(F)c1)Nc1cccc(-c2cccc(-c3nc4ccc(C(F)(F)F)cc4[nH]3)c2)c1` [TCMDC-133292], -20.5%; for `Cc1cc2c3c(N)nc(N)nc3ccc2n1C` [TCMDC-137957], 115.7%.
Consider `CCCCc1ccc2[nH]cc(C3=CCN(C)CC3)c2c1Br` [TCMDC-138963], for which the “% Inhibition” value is 18.47%.
On the same count and under the same terms, for `COc1ccc(Nc2nccc(N3CCC(NC(=O)C(C)c4ccc(Cl)cc4)CC3)n2)cc1` (stereo not drawn) [TCMDC-133633] the value was 29.63%.
The same measure, in the same setting: with `O=C(N[C@H]1CCN(Cc2ccc(OC3CCN(Cc4ccccc4)CC3)cc2)C1)c1ccc(Cl)c(Cl)c1` [TCMDC-140265] the figure was 57.35%; with `CC(C)c1ccc(C2CCN(CCCCNC(=O)c3ccc(NC(=O)c4ccc(C(F)(F)F)cc4)cc3)CC2)c(O)c1` [TCMDC-138527], 105.5%; with `Cc1cc(CN2CCCC(OC(c3ccc(F)cc3)c3ccc(F)cc3)C2)ccc1O` (stereo not drawn) [TCMDC-136168], 43.13%.
Still for that read-out and setting: with `Cc1sc2ccc(Cl)cc2c1S(=O)(=O)Nc1ccc2nccc(N3CC(C)NC(C)C3)c2c1` (stereo not drawn) [TCMDC-139550] the figure was 20.27%.
Take `NCC1CCCN1Cc1cccc(-c2ccc(-c3nc4cc(C(F)(F)F)ccc4[nH]3)s2)c1.O=C(O)C(F)(F)F` (stereo not drawn) [TCMDC-132992]: the “% Inhibition” value turned out to be 36.35%.
Regarding `Cc1c(CN2CCC(N3CCC(C(=O)NC4CC4)CC3)CC2)[nH]c2c(Cl)cccc12` [TCMDC-124608], the “% Inhibition” value is on record as 11.69%.
For `Cc1nc(-c2cccc(Nc3nccc(NCC(O)c4ccc(C(F)(F)F)cc4)n3)c2)cs1` (stereo not drawn) [TCMDC-136591], the “% Inhibition” value amounted to 22.87%.
Consider `COc1ccc(-c2ccccc2)cc1NC(=S)NC1CCC(CN2CCC(c3c[nH]c4ccccc34)CC2)CC1` (centres unmarked) [TCMDC-140182], for which the “% Inhibition” value (% Inhibition) was 85.27%.
Still for that read-out and setting: for `COc1ccc(-c2ccccc2)cc1NC(=S)NC1CCC(CN2CCC(c3c[nH]c4ccccc34)CC2)CC1` (centres unmarked) [TCMDC-140200] the value was 105.5%.
As to `COc1ccc(Nc2nccc(-c3ccc(NC(=O)c4cc5cc(F)ccc5[nH]4)cc3)n2)cc1` [TCMDC-133306], the “% Inhibition” value turned out to be 23.43%.
For `CC(C)C(C(=O)Nc1ccc(S(=O)(=O)N(C)C)cc1)c1ccc(Cl)cc1` (stereo not drawn) [TCMDC-125113], the “% Inhibition” value is reported as 56.45%.
Same read-out and setting: with `CCNc1cc(C(=O)N[C@@H](Cc2ccccc2)[C@H](O)CNC(C)CCCC(C)C)cc(N2CCCS2(=O)=O)c1` (stereo partly drawn) [TCMDC-138825] the figure was 1.46%.
Regarding `O=C(Nc1ccc(Cl)c(Cl)c1)Nc1ccc2c(c1)CCNCC2` [TCMDC-133731], the “% Inhibition” value is 29.44%.
On the same count and under the same terms, for `CC(C)(C)c1cc(N=NC(=O)c2ccncc2)cc(C(C)(C)C)c1O` [TCMDC-123490] the value was -20.54%.
Still for that read-out and setting: for `CN1CCC(NCc2ccc(-c3cnc(NCc4ccccc4)nc3)cc2)CC1` [TCMDC-134120] the value was 82.56%; for `O=C(Nc1ccc(OC2CCN(CC3CC3)CC2)c(Cl)c1)c1ccc2ncccc2c1` [TCMDC-134273], 41.88%; for `CC(C)CNCc1cccc(-c2ccc(CN(C(=O)NCCc3ccccc3)C3CCN(Cc4ccccc4)CC3)cc2)c1` [TCMDC-140622], 85.53%.
`NCC(=O)c1cc2c(cc1N)OCCO2` [TCMDC-131879]: the “% Inhibition” value came out at -22.77%.
For the compound `CCNc1cc(C(=O)N[C@@H](Cc2ccccc2)[C@H](O)CNC(C)CC(C)C)c(F)c(N2CCCCS2(=O)=O)c1` (some centres unmarked) [TCMDC-135167], the “% Inhibition” value is recorded as 44.92%.
On to `Cc1nc(-c2nc(NCc3ccccn3)ncc2-c2ccsc2)sc1C` [TCMDC-125360], for which the “% Inhibition” value stood at 31.08%.
The same measure, in the same setting: for `Cc1nc(N)nc(N)c1OCCCOc1cccc(Cl)c1Cl` [TCMDC-131369] the value was -7.285%.
Same read-out and setting: for `Cc1ccc(C(c2nnnn2C2CCCC2)N(Cc2ccco2)Cc2ccccc2Cl)cc1` (centres unmarked) [TCMDC-123569] the value was 15.39%; for `O=C(/C=C/c1ccc(Cl)c(Cl)c1)NCCCCCN1CCC(NC(=O)Nc2ccc(C(F)(F)F)cc2)C1` (centres unmarked) [TCMDC-139527], -24.61%; for `CCCCC1(NC(=O)[C@H](CC(C)C)Nc2ccc(C#N)c3ccccc23)CCCCC1` [TCMDC-136624], -52.31%.
For the compound `Cc1[nH]c(C)c(-c2ccc(-c3ccccc3Cl)nc2)c(=O)c1Cl` [TCMDC-136303], the “% Inhibition” value was determined as 74.15%.
In the case of `CN(C)CCOc1ccc(NC(=O)NC(C)(C)c2nc(-c3ccc(Cl)c(O)c3)c(-c3ccncc3)[nH]2)cc1` [TCMDC-140744], the “% Inhibition” value is recorded as -34.41%.
With `CC(=O)c1ccc(N2C(=O)C3C(Cc4ccc(OC(C)(C)C)cc4)NC4(C(=O)N(Cc5ccc(C(C)(C)C)cc5)c5ccccc54)C3C2=O)cc1` (stereo not drawn) [TCMDC-139773], the “% Inhibition” value worked out at 1.15%.
On to `NC(=O)COc1c(C2CCN(CCCCNC(=O)c3ccc(-c4ccc(Cl)cc4)c(O)c3)CC2)ccc2c1CCCC2` [TCMDC-133379], for which the “% Inhibition” value was determined as 84.67%.
Still for that read-out and setting: for `Cc1sc(C)c(CNCCCNc2cc(=O)c3ccccc3[nH]2)c1Br` [TCMDC-140765] the value was -54.98%.
With `O=C(c1ccc(Cl)cc1)C1CCN(CCCOc2ccc3c(c2)CCNCC3)CC1` [TCMDC-141781], the “% Inhibition” value worked out at 60.35%.
Still for that read-out and setting: for `O=C(Nc1ccccc1)N(Cc1cccc(-c2ccc(CNCc3ccc4c(c3)OCO4)cc2)c1)C1CCN(Cc2ccccc2)CC1` [TCMDC-140591] the value was 67.97%; for `N#Cc1ccc2[nH]cc(CN3CCC4(CC3)CN(CCNCc3ccccc3)C(=O)CO4)c2c1` [TCMDC-136734], -19.1%.
`CCNc1cc(C(=O)N[C@@H](Cc2ccccc2)[C@H](O)CNC23CCC(CC2)C3)cc(N2CCCCS2(=O)=O)c1` [TCMDC-135371]: the “% Inhibition” value is 58.44%.

The record behind these values is PMC4552634, “A New Set of Chemical Starting Points with Plasmodium falciparum Transmission-Blocking Potential for Antimalarial Drug Discovery” (PLoS ONE, 2015).
